# Most compounds without a hit are left out; they make up all but 2.3% or so of the library.
# ID4 binder = ID4 (human) binding; P47928; small molecule microarray, Flag-ID4 binding, fluorescence F/B; calls only; hit rate 1.2% among 31,000; AID 624137; call rule not given here;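 note: a binder raises fluorescence above local background on the spot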
# Target sequence (P47928 whole entry, looked up): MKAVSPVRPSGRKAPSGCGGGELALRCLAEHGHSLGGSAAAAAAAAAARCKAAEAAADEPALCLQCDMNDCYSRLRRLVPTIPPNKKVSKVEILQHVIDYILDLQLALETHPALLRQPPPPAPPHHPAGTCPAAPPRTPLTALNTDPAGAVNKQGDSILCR
# mut p53 react = mutant p53 pathway reactivation; SW480 PUMA-promoter luciferase; activation, % at 9.98 µM; hit rate 1.5% among 28,000; AID 624151; in the data active = activation above about 52%
# Starred values were filed as active, the others as inactive; i = inactive; · = no result shown; + = active, no number.
SMILES,ID4 binder,mut p53 react
COc1ccc2[nH]c(C(=O)O)c(CCC(=O)O)c2c1,i,2
Cc1cc(C)nc(Nc2n[nH]c(-c3cccnc3)n2)n1,i,74*
CSc1cccc(NC(=O)CN(C)S(=O)(=O)c2ccc3ccccc3c2)c1,i,-6
COCCOC(=O)N1C(=O)[C@@]2(c3cc(C#Cc4ccc(OC)cc4)ccc31)[C@H](C(=O)N1CCc3cc(OC)c(OC)cc3C1)[C@H]1C(=O)O[C@H](c3ccccc3)[C@H](c3ccccc3)N1[C@@H]2c1ccccc1OCCO,+,·
O=C(NCc1ccccn1)C(=O)Nc1ccc(Cl)c(Cl)c1,i,58*
O=C(COc1ccc(Cl)cc1)Nc1cccnc1,i,29
CNC[C@@H]1Oc2ccc(NS(C)(=O)=O)cc2CC(=O)N([C@@H](C)CO)C[C@@H]1C,+,-4
COc1ccc(-c2nc(Nc3nc(C)cc(C)n3)n[nH]2)cc1OC,+,85*
COc1cc(Cl)c(C)cc1NC(=O)C(CC(C)C)N1C(=O)c2ccccc2C1=O (centres undefined),i,-12
Cc1ccccc1NC(=O)CSc1nnc(-c2cccc(Cl)c2)n1C,i,9
CC(C)OC(=O)c1cn(Cc2c(F)cccc2F)c2sc(-c3ccc(NC(=O)C(C)C)cc3)c(CN(C)Cc3ccccc3)c2c1=O,+,-51
CCOC(=O)c1c(C)c(C#N)c(/N=C/N(C)C)n1-c1ccc(Cl)cc1Cl,i,-25
CCCC(=O)Nc1ccc2c(c1)OC[C@@H](C)N(CCc1ccccc1)C[C@@H](C)[C@H](OC)CN(C)C2=O,i,·
CCCn1nnc(NC(=O)COc2ccc(Cl)c(C)c2)n1,i,2
Cc1cc([N+](=O)[O-])ccc1NC(=O)CSc1nnc(-c2ccccc2)o1,i,67*
CC1OC(=O)CC2C(C(=O)O)=CC3CC(C)(C)CC312 (centres undefined),i,-4
O=C(COc1ccc(I)cc1)Nc1cc(C(=O)O)cc(C(=O)O)c1,+,-8
O=C(c1ccc([N+](=O)[O-])cc1)N(Cc1cc2ccccc2[nH]c1=O)c1ccccc1,+,-36
Cn1nnc2cc(NC(=O)NCc3ccco3)ccc21,i,18
O=C(Nc1ccccc1C(=O)NCCOc1ccccc1)c1ccccc1I,i,-1
CNC(=O)c1cc2c(cn1)[nH]c1ccccc12,i,·
C[C@H]1CN([C@@H](C)CO)C(=O)Cc2cc(NC(=O)Cn3cnnn3)ccc2O[C@@H]1CN(C)C(=O)Nc1ccccc1,i,6
COc1cccc(C2C(C(=O)c3ccco3)C(=O)C(=O)N2CCN(C)C)c1OC (centres undefined),i,-9
CCCC(=O)Nc1nc2c(ncn2C2O[C@H]3COP(=O)(O)O[C@@H]3[C@@H]2OC(=O)CCC)c(=O)[nH]1 (some centres undefined),i,·
C[C@@H]1CN([C@@H](C)CO)C(=O)Cc2cc(NC(=O)Cc3ccccc3)ccc2O[C@H]1CN(C)C(=O)Nc1ccccc1,+,5
SMILES,ID4 binder,mut p53 react
CCCc1cc(=O)[nH]c(Nc2nc(C)c3ccc(OC)cc3n2)n1,i,33
COc1cccc(OCC(=O)Nc2ccccc2[N+](=O)[O-])c1,i,49
COc1ccccc1NC(=O)CCCC(=O)O,i,18
Cc1ccccc1-c1ccc2c(c1)O[C@H](CN(C)C)[C@H](C)CN([C@H](C)CO)S2(=O)=O,i,3
CC(=O)c1ccc(NC(=O)CSc2nc(-c3ccccc3)c(C#N)c(=O)[nH]2)cc1,i,59*
O=C(Nc1ccc(Cl)cc1)Nc1ccccc1C(=O)NCc1ccco1,i,80*
COc1ccc(S(=O)(=O)N(C)CC(=O)NC2CCCC2)cc1,i,7
CCc1ccc(NC(=O)Cn2c(-c3nonc3N)nc3ccccc32)cc1,i,-8
CCC1=C/C(=C\N(C)c2ccccc2)C(=O)S1,i,75*
Cc1ccc(-c2cc(C(=O)NCc3ccccn3)no2)cc1,i,48
CC1CCc2c(sc3nc(SC(C)C(=O)Nc4ccccc4)nc(N)c23)C1 (centres undefined),i,118*
COc1ccc(OC)c(S(=O)(=O)N2CCC(C(=O)Nc3cc(Cl)ccc3Oc3ccccc3)CC2)c1,i,2
C[C@H](CO)N1C[C@H](C)[C@H](CN(C)S(=O)(=O)c2cccs2)OCCCC[C@H](C)Oc2ccc(NS(C)(=O)=O)cc2C1=O,i,-2
O=C(CCCn1cc([N+](=O)[O-])cn1)Nc1cc(F)ccc1F,i,1
CCc1ccccc1OCC(=O)Nc1cc(OC)ccc1OC,i,93*
CC(=O)O[C@H]1[C@H](Oc2ccccc2COC(=O)C2(O)C=CCCC2=O)O[C@H](COC(=O)C2(O)C=CCCC2=O)[C@@H](O)[C@@H]1O (some centres undefined),i,·
Cc1noc(C)c1NC(=O)N(C)C[C@H]1OCCCC[C@@H](C)Oc2ccc(NS(=O)(=O)c3cccs3)cc2C(=O)N([C@H](C)CO)C[C@H]1C,+,-5
O=C(CSc1nc2ccccc2[nH]1)Nc1cccc(Cl)c1Cl,i,0
CCOC(=O)c1c(NC(=S)N(C)Cc2c(C)nn(C)c2C)sc2c1CCCCCC2,+,4
Cc1ccc(C(=O)CSc2nc(C)nc3sc4c(c23)CCCC4)cc1,i,-4
COc1ccc2cc(C(=O)NCc3ccco3)c(=O)oc2c1,i,74*
COc1ccc(Cl)cc1NC(=O)c1ccccc1N(Cc1ccccc1)S(C)(=O)=O,i,7
CCOC(=O)CNC(=O)c1cc2nc(-c3ccc(Cl)s3)cc(C(F)(F)F)n2n1,i,19
COc1ccccc1N1C(=O)C2C(c3ccc(F)cc3)NC(Cc3ccccc3)(C(=O)O)C2C1=O (centres undefined),i,8
CC(NS(=O)(=O)c1ccc(F)cc1)C(=O)Nc1ccc(F)c(Cl)c1 (centres undefined),i,-8
SMILES,ID4 binder,mut p53 react
Cc1noc(C)c1NC(=O)N(C)C[C@@H]1OCCCC[C@@H](C)Oc2ccc(NS(=O)(=O)c3cn(C)cn3)cc2C(=O)N([C@H](C)CO)C[C@H]1C,+,6
O=C(Cn1cnc2sc(-c3ccccc3)cc2c1=O)Nc1ccc(F)c(Cl)c1,i,-2
O=C(CSc1nc2sc3c(c2c(=O)n1Cc1ccco1)CCC3)N1CCCc2ccccc21,i,-12
C[C@@H]1CN([C@@H](C)CO)C(=O)c2cc(NC(=O)NC3CCCCC3)ccc2O[C@@H]1CN(C)S(=O)(=O)c1ccc(Cl)cc1,i,0
Cc1nc(SCC(=O)c2cc3ccccc3oc2=O)c(C#N)c(C)c1C,i,17
COc1ccc(OC)c(NC(=O)COc2ccc(C(C)(C)C)cc2)c1,i,64*
C[C@H](CO)N1C[C@H](C)[C@H](CN(C)Cc2cncnc2)Oc2cc(-c3ccncc3)ccc2S1(=O)=O,+,-8
